The results in this text go back to PubChem BioAssay.

SMILES strings stand for the structures. Unmarked numbers belong to inactive results. Calls of active or inactive are those of the source.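 The calls were made as follows, unless noted: active = mean inhibition above 46.5%, the solvent-only control mean plus 3 SD; inactive = the rest.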

The target of test [1] is Nuclear receptor coactivator 3 (Homo sapiens) (UniProt Q9Y6Q9). The experiment in a line: SRC3 coactivator transcriptional activity inhibitors, confirmation, cell-based, luminescence, quadruplicate (AID 588792;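 active = mean inhibition over 43.08%, the solvent-only control mean plus 3 SD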;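 also: 0% = DMSO treated cells and 100% = gossypol at 36 µM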). Particulars: HEK293 GAL4-SRC3 luciferase reporter, at 3.6 µM, active compounds read high.
Chain of Nuclear receptor coactivator 3 (Homo sapiens) (Q9Y6Q9 whole entry, looked up, the tested form may be a part): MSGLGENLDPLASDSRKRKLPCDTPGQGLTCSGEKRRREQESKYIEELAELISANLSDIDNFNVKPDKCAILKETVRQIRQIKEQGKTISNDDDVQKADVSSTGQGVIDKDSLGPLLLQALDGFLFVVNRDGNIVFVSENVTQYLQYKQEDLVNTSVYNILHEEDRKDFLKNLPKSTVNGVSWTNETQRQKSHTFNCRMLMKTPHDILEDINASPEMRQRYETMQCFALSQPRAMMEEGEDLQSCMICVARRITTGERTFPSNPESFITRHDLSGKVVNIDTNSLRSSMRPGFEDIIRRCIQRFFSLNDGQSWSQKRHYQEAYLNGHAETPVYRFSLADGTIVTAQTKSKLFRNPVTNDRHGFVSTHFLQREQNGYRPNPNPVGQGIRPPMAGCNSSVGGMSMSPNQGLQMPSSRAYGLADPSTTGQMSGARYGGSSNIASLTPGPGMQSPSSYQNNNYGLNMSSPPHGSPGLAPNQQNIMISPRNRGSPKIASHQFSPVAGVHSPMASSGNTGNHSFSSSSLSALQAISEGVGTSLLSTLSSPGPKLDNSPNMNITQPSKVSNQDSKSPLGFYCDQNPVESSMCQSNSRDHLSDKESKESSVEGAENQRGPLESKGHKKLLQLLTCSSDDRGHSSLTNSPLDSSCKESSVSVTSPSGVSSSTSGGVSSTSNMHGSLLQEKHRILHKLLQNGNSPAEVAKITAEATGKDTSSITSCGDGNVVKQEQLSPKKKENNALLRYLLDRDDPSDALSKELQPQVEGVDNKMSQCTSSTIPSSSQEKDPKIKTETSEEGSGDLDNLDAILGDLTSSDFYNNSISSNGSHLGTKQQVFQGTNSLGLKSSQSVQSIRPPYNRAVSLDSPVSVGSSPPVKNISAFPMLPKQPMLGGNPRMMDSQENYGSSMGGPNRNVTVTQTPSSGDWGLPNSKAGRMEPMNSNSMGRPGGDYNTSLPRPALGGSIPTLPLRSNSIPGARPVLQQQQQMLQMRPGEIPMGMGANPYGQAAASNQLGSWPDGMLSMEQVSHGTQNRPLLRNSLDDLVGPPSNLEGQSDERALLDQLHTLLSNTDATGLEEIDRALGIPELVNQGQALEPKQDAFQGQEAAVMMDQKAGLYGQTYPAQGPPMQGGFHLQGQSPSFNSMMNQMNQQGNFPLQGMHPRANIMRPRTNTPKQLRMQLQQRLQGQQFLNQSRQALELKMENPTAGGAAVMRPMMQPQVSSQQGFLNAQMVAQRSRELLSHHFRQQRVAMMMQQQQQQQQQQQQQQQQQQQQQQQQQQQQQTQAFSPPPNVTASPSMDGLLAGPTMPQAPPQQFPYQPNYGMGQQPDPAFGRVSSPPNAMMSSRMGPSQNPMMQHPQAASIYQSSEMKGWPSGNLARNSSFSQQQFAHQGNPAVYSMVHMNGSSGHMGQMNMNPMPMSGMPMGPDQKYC
The test system of test [2] is transactivating tegument protein VP16 (Human herpesvirus 1), Gal4-VP16 luciferase reporter. The experiment in a line: VP16 transactivation inhibitors, counter-screen for SRC3 inhibitor project, cell-based, luminescence, high throughput (AID 588794; in the data active = inhibition above about 30%). Particulars: mammalian cells, VP16-driven luciferase reporter luminescence; at 3.6 µM; active compounds read high. For orientation: Counterscreens check selectivity or assay interference.

The target of test [3] is Nuclear receptor coactivator 1 (Homo sapiens) (UniProt Q15788). The experiment in a line: SRC1 coactivator transcriptional activity inhibitors, confirmation, cell-based, luminescence, quadruplicate (AID 588820;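 active = mean inhibition above 46.68%, the untreated control wells mean plus 3 SD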;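 also: 0% = DMSO wells and 100% = gossypol 36 µM treated wells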). The note with it: HEK293 GAL4-SRC1 luciferase reporter, at 3.6 µM, active compounds read high. Background: Reporter assays use an easily measured gene product as a stand-in for the process of interest.
Chain of Nuclear receptor coactivator 1 (Homo sapiens) (Q15788 whole entry, looked up, the tested form may be a part): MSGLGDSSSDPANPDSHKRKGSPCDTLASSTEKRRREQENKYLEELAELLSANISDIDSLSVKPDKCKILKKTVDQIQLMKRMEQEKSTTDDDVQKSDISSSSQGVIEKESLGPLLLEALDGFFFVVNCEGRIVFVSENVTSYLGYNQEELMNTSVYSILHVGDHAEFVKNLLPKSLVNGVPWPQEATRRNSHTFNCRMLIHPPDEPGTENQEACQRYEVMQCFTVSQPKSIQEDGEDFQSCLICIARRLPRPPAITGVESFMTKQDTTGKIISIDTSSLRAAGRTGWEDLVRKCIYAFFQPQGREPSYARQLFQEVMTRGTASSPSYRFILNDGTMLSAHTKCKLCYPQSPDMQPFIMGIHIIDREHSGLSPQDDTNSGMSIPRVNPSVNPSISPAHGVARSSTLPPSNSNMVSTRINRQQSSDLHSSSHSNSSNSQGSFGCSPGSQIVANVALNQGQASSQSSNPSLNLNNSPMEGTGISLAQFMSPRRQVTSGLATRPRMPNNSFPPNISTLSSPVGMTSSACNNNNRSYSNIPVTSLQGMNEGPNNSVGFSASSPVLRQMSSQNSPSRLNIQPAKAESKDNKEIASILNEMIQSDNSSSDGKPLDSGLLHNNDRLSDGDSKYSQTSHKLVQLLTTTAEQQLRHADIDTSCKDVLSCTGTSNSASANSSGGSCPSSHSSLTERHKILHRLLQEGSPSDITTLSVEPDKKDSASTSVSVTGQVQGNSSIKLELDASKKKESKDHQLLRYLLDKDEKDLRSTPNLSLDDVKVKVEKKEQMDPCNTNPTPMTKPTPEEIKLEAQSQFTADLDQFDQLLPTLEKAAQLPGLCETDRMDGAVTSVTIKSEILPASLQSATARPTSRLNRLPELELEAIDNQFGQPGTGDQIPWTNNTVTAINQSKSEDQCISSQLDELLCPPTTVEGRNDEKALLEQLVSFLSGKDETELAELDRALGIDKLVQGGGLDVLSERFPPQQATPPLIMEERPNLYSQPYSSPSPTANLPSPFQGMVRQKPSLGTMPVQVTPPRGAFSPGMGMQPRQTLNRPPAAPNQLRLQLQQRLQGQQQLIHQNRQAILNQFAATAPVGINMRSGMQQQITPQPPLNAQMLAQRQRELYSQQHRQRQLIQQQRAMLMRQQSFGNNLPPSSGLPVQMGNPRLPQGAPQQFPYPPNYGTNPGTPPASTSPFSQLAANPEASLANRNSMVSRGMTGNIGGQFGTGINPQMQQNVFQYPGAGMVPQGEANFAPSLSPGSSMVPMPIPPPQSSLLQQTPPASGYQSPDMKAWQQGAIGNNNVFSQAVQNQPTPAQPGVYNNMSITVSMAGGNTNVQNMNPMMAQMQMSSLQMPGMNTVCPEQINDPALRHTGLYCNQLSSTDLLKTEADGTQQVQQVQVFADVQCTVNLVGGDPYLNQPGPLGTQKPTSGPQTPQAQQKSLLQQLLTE

Test [4] in a line: VP16 transactivation inhibitors, counter-screen for SRC1 inhibitor project, cell-based, luminescence, high throughput (AID 588824; in the data active = inhibition above about 25%). Particulars: cell-based VP16 transactivation luciferase luminescence; at 3.6 µM; active compounds read high.
Test [5] relates to transactivating tegument protein VP16 (Human herpesvirus 1). The experiment in a line: VP16 transactivation reporter inhibitors, counter-screen for SRC2 inhibitor project, cell-based, luminescence, single concentration (AID 652007; in the data active = inhibition above about 36%). Particulars: cell-based VP16 transactivation luciferase reporter, at 8.9 µM, active compounds read high.
In test [6] the target is Nuclear receptor coactivator 2 (Homo sapiens) (UniProt Q15596). The experiment in a line: SRC2 coactivator transcriptional activity inhibitors, confirmation, cell-based, luminescence, HEK293, triplicate (AID 652008).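 Also: 0% = DMSO-treated cells and 100% = Gossypol at 36 µM.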 The note with it: HEK293 GAL4-SRC2 luciferase reporter, at 8.9 µM, active compounds read high.
Chain of Nuclear receptor coactivator 2 (Homo sapiens) (Q15596 whole entry, looked up, the tested form may be a part): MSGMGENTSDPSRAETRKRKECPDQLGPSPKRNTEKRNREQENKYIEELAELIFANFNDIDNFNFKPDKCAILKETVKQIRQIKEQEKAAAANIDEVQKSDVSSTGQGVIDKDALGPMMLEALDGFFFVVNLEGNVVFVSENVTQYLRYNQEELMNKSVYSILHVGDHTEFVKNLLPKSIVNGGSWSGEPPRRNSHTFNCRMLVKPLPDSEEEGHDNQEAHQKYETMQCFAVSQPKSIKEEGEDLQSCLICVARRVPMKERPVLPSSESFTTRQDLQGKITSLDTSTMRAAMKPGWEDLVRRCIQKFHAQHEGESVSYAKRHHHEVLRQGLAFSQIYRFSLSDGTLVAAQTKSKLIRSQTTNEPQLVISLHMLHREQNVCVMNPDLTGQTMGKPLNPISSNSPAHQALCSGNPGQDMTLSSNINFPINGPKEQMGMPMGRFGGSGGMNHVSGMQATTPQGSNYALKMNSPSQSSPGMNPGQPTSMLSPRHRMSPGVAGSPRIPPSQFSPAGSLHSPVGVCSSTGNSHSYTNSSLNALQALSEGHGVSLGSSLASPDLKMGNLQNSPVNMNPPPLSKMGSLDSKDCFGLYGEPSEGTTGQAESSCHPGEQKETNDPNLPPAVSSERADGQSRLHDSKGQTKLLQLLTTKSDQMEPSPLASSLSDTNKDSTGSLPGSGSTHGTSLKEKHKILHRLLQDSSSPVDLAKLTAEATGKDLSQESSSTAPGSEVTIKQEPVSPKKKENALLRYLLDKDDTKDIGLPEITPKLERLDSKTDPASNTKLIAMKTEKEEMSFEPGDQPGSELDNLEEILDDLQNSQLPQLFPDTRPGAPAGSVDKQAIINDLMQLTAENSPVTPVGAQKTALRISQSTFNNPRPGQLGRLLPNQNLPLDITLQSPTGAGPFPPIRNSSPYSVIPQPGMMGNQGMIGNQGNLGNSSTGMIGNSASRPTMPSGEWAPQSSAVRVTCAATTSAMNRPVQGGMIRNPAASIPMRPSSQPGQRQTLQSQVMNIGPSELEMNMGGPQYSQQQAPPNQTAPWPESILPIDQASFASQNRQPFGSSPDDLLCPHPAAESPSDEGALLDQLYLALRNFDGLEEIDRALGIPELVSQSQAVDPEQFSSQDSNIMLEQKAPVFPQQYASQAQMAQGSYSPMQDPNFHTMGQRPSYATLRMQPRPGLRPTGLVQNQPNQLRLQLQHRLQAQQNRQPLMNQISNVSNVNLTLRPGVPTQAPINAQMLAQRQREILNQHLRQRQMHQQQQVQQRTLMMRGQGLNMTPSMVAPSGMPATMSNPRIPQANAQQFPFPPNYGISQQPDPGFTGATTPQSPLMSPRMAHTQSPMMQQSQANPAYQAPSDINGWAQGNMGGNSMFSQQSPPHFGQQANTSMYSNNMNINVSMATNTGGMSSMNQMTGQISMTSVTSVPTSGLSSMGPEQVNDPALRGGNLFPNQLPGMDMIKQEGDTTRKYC

A word on the inhibition: it is the change of the read-out against control, counted positive when it falls. Take `CC1=C(C(=O)OCc2ccc3c(c2)OCO3)C(c2ccc(O)c([N+](=O)[O-])c2)NC(=O)N1` (stereo unspecified): the inhibition is 60% (active) in test [1]; 37.2% (active) in test [2]; 58.6% (active) in test [3]; 35.7% (active) in test [4]; 20.7% in test [5]; 33.6% in test [6].

As for `C=CCn1c(C)cc(C(=O)COc2ccc(C)nc2[N+](=O)[O-])c1C`, the inhibition was 33.7% in test [1]; -8.11% in test [2]; 9.64% in test [3]; -12.6% in test [4]; -4.94% in test [5]; 65.9% (active) in test [6].

As for `CCCN(CC(=O)Nc1ccccc1C)C(=O)CCl`, the inhibition in test [1] was 74.9% (active); in test [2] it was 48.1% (active); in test [3], 48.8% (active); in test [4], 53.4% (active); in test [5] it was 65.6% (active); in test [6], 75.8% (active).

For the molecule `Cc1cc(C(=O)CN2C(=O)c3ccccc3S2(=O)=O)c(C)n1C(C)C`, the inhibition is 31.4% in test [1]; 24.3% in test [2]; -24.8% in test [3]; 12.9% in test [4]; 29.6% in test [5]; 59.6% (active) in test [6].

In the case of `CCN(c1ccc(OC)cc1)c1ncnc2nc[nH]c12`, the inhibition in test [1] was 66.8% (active); in test [2] it was 45.6% (active); in test [3], 67.2% (active); in test [4], 48.6% (active); in test [5] it was -3.42%; in test [6], 45.7%.

Regarding `CC(=O)/C(N=Nc1ccc2c(c1)OCCO2)=C(\C)O`, the inhibition in test [1] is 45.3% (active); in test [2], -50.6%; in test [3], 22.6%; in test [4], -66.6%; in test [5], -9.49%; in test [6] it was 65.4% (active).

For the molecule `COc1ccc(-n2c(C)c([N+](=O)[O-])c3ccc(O)c(CN(C)C)c32)cc1`, the inhibition is 84.5% (active) in test [1]; 61.8% (active) in test [2]; 73.1% (active) in test [3]; 61.4% (active) in test [4]; 24.3% in test [5]; 52% (active) in test [6].

In the case of `Cc1cc(C(=O)COc2cccnc2[N+](=O)[O-])c(C)n1-c1ccccc1`, the inhibition in test [1] was -5.17%; in test [2], -52.9%; in test [3] it was -11.3%; in test [4], -70.8%; in test [5], -71.7%; in test [6], 68.1% (active).

On to `Cc1cc(N2CCOCC2)c2c(N)c(Br)cc(C)c2n1`, for which the inhibition was 71.8% (active) in test [1]; 59% (active) in test [2]; 76.3% (active) in test [3]; 60.3% (active) in test [4]; -7.31% in test [5]; 54.8% (active) in test [6].

As for `CCn1c(Oc2ccccc2C)nc2c1c(=O)n(C)c(=O)n2C`, the inhibition in test [1] was 51.9% (active); in test [2], 34.7% (active); in test [3] it was 51.5% (active); in test [4] it was 30.6% (active); in test [5] it was 14.5%; in test [6], 40.9%.

Consider `COc1ccc(-c2cc(=O)oc3cc(OC(=O)C4CCCCC4)c(Cl)cc23)cc1`, for which the inhibition in test [1] was 59.4% (active); in test [2] it was 38.7% (active); in test [3], 56% (active); in test [4], 41.2% (active); in test [5] it was -4.78%; in test [6], 37.4%.

In the case of `O=C(c1cncc(Br)c1)N1CCc2ccccc2C1`, the inhibition in test [1] was 46.3% (active); in test [2], 33.3% (active); in test [3], 46.3%; in test [4] it was 29.3% (active); in test [5], 1.4%; in test [6] it was 15.9%.

For `Cc1ccc(/C=C2\SC(=S)N(CCCC(=O)NC3CCCC3)C2=O)cc1`, the inhibition was 55.2% (active) in test [1]; 14.5% in test [2]; 41.5% in test [3]; 14.4% in test [4]; 79.5% (active) in test [5]; 89.4% (active) in test [6].

As for `O=C(N/N=C/c1cc([N+](=O)[O-])ccc1O)NC12CC3CC(CC(C3)C1)C2`, the inhibition in test [1] is 19%; in test [2], 15.1%; in test [3] it was -3.01%; in test [4], 10.3%; in test [5] it was -0.05%; in test [6] it was 42.3%.

On to `Nc1ncccc1C(=O)OCC(=O)N1CCN(S(=O)(=O)c2ccc(Cl)cc2)CC1`, for which the inhibition is 32.3% in test [1]; 22.3% in test [2]; 23.2% in test [3]; 20.6% in test [4]; -4.99% in test [5]; 25.8% in test [6].

As to `O=c1cc(-c2ccccc2Cl)oc2c([N+](=O)[O-])c(O)cc(O)c12`, the inhibition in test [1] is 61.5% (active); in test [2], 44.4% (active); in test [3], 51.9% (active); in test [4], 37% (active); in test [5], 4.67%; in test [6] it was 52.9% (active).

Take `Clc1ccc(CSc2nnc(-c3ccncc3)o2)cc1`: the inhibition in test [1] is 48.3% (active); in test [2], 30.9% (active); in test [3], 43.3%; in test [4], 32.8% (active); in test [5], -11.8%; in test [6], 28.8%.

Regarding `Cc1nc2c(-c3ccc(Cl)cc3)cnn2c(N)c1-c1ccc(F)cc1`, the inhibition in test [1] is 38%; in test [2] it was 24.5%; in test [3] it was -12%; in test [4], -6.2%; in test [5], 2.27%; in test [6] it was 53.7% (active).

For `COCCn1c(C)cc(C(=O)CSc2nnnn2C2CCCC2)c1C`, the inhibition in test [1] was -7.91%; in test [2], -5.21%; in test [3], -99.2%; in test [4] it was -66.8%; in test [5], -19.6%; in test [6], 51.9% (active).

In the case of `CCCCCN1C=CC(=C2C(=O)c3ccccc3C2=O)C=C1`, the inhibition in test [1] is 44.2% (active); in test [2] it was 31.3% (active); in test [3] it was -55.8%; in test [4], 15.5%; in test [5], 55.1% (active); in test [6], 77.3% (active).

Turning to `Nc1ccc(-c2nc3c(Cl)cc(N)cc3[nH]2)cc1`, the inhibition was 18.7% in test [1]; -18.4% in test [2]; -18.9% in test [3]; -17.4% in test [4]; 28.1% in test [5]; 71.7% (active) in test [6].
